The record followed here is ChEMBL document CHEMBL1961873, “Compounds: GSK PKIS; Assays: Nanosyn kinase panel” (2012).

For orientation: inhibition means the change of the read-out against control, counted positive when it falls.

The target in one test is High affinity nerve growth factor receptor (Homo sapiens) (UniProt P04629). The settings on record: at 1 µM.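 Note: each value is the mean percent inhibition of TRKA.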
Sequence of High affinity nerve growth factor receptor (Homo sapiens) (P04629 33-796 limits assumed): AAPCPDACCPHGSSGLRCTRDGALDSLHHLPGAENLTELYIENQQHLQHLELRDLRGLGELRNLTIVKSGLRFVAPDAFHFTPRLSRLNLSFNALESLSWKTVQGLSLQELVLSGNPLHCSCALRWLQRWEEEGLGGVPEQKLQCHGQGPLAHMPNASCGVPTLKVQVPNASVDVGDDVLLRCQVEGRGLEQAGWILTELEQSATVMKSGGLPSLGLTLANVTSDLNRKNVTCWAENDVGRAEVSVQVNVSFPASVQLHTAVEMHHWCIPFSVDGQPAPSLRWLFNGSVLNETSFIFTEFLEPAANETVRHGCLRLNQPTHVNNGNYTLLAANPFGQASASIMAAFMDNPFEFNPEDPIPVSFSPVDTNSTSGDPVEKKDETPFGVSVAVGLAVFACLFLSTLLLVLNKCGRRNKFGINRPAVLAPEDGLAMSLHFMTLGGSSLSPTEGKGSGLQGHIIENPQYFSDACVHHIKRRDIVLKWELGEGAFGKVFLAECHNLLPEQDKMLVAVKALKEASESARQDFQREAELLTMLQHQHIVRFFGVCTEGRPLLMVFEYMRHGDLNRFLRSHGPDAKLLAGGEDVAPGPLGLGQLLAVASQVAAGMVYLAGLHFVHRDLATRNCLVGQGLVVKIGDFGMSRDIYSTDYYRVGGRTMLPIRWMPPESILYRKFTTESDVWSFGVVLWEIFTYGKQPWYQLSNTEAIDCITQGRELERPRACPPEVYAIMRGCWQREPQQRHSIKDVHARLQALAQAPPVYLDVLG
`NC(=O)c1ccc(Oc2nccc(-c3c(-c4ccc(F)cc4)ncn3C3CCNCC3)n2)cc1`: the inhibition was found to be 5.13%.

With `Fc1ccc(-c2ncn(CCCN3CCOCC3)c2-c2ccncc2)cc1`, the inhibition is -2.74%. Same read-out and setting: the result for `COc1cccc(/C=N/Nc2ncnc3c2cnn3-c2cccc(OC)c2)c1` reads 4.58%. Same read-out and setting: next, `N#Cc1ccc(Oc2nccc(-c3c(-c4ccc(F)cc4)ncn3C3CCNCC3)n2)cc1`: 0.26%.

As for `COc1ccc(-c2ccc3c(NC(=O)C4CC4)n[nH]c3n2)cc1`, the inhibition is 2.48%.

`O=C(Nc1n[nH]c2cc(-c3ccccc3)ccc12)C1CC1`: the inhibition stood at 4.46%.

As to `COC(=O)Nc1nc2ccc(Sc3ccc(NC(=O)Nc4cc(C(F)(F)F)ccc4F)cc3)cc2[nH]1`, the inhibition was 83%. Same read-out and setting: the result for `CN(c1ccc(NC(=O)Nc2c(Cl)cccc2Cl)cc1)c1ccnc(Nc2cccc(CS(C)(=O)=O)c2)n1` reads 68.7%; that for `O=C1Nc2ccc(I)cc2C1=Cc1cc(Br)c(O)c(Br)c1`, 7.89%; that for `Clc1ccc(CNc2nccc(-c3cnn4ncccc34)n2)cc1`, 1.03%.

`C/C(Nc1ccc(S(N)(=O)=O)cc1)=C1/C(=O)Nc2ccccc21`: the inhibition stood at 38.3%. Still for that read-out and setting: the result for `NC(=O)c1cc(-c2ccncc2)cc(-c2ccccc2)c1N` reads 1.84%; that for `COc1cc(Nc2ncc(-c3ccccc3)o2)cc(OC)c1OC`, 23.1%. On the same count and under the same terms, the result for `NS(=O)(=O)c1ccc(N/N=C2\C(=O)Nc3ccc(-c4cnco4)cc32)cc1` reads 36.1%.

With `COc1cc2ncn(-c3cc(OCCc4ccccc4)c(C(N)=O)s3)c2cc1OC`, the inhibition is 3.49%.

Turning to `Cc1nnc(-c2ccc(C)c(-c3ccc(C(=O)NCc4ccc(Cl)cc4)cc3)c2)o1`, the inhibition turned out to be 3.12%. Consider `C#Cc1cccc(Nc2ncnc3ccc(OCCCCNCCS(C)(=O)=O)cc23)c1`, for which the inhibition was determined as 1.9%.

As for `COc1cccc(-n2cnc3c(N/N=C/c4ccncc4)ncnc32)c1`, the inhibition is 7.04%. The same measure, in the same setting: the result for `COc1ccc2cc(-c3c(-c4ccncc4)nc(-c4ccc(S(C)(=O)=O)cc4C)n3C)ccc2c1` reads 0.55%; that for `COc1ccc2ncn(-c3cc(O[C@H](C)c4ccccc4Cl)c(C(N)=O)s3)c2c1`, 4.03%. On to `O=C1NC(=O)C(c2cccc(Cl)c2)=C1Nc1ccc(Cl)c(C(=O)O)c1`, for which the inhibition was -0.54%. Turning to `CN1CCN(CCCNc2nc3ccc(Oc4ccc(NC(=O)Nc5cc(C(F)(F)F)ccc5F)cc4)cc3[nH]2)CC1`, the inhibition was 34%. Still for that read-out and setting: the result for `C[C@@H](Oc1cc(-n2cnc3ccc(OC4CCN(C)CC4)cc32)sc1C(N)=O)c1ccccc1Cl` reads 8.12%. In the case of `c1ccc(Oc2ccc(Nc3ncc(-c4ccccc4)o3)cc2)cc1`, the inhibition was 3.28%. Still for that read-out and setting: next, `CN(C)CCCNc1nccc(-c2c(-c3ccc(F)cc3)nn3cc(C(F)(F)F)ccc23)n1`: 2.77%; `COc1cc2ncn(-c3cc(OCc4ccccc4C(F)(F)F)c(C(C)=O)s3)c2cc1OC`: 1.61%. Same read-out and setting: next, `COc1ccc2cc(-c3c(-c4ccncc4)nc(-c4ccc([S+](C)[O-])cc4C)n3C)ccc2c1` (configuration not stated): -0.68%; `Fc1ccc(-c2ncn(C3CCNCC3)c2-c2ccnc(Oc3ccc4c(c3)OCO4)n2)cc1`: 4.38%. On the same count and under the same terms, the result for `NC(=O)c1cc(-c2ccc(F)cc2)cc(-c2ccncc2)c1N` reads -0.4%. As to `CCC(=O)Nc1ccc(C)c(-c2ccc(C(=O)NCC3CC3)cc2)c1`, the inhibition came out at 4.19%. The same measure, in the same setting: the result for `c1ccc(-c2n[nH]cc2-c2ccnc(-c3ccc(OCCN4CCOCC4)cc3)c2)nc1` reads -0.7%; that for `O=C(NCC1CC1)c1ccc(-c2cccc(C(=O)NC3CC3)c2)cc1`, 0.79%. The same measure, in the same setting: next, `NC(=O)Cc1ccccc1Oc1nccc(-c2c(-c3ccc(F)cc3)ncn2C2CCNCC2)n1`: 1.31%.

A further test deals with BDNF/NT-3 growth factors receptor (Homo sapiens) (UniProt Q16620). The settings on record: at 0.1 µM.
Sequence of BDNF/NT-3 growth factors receptor (Homo sapiens) (Q16620 32-822 limits assumed): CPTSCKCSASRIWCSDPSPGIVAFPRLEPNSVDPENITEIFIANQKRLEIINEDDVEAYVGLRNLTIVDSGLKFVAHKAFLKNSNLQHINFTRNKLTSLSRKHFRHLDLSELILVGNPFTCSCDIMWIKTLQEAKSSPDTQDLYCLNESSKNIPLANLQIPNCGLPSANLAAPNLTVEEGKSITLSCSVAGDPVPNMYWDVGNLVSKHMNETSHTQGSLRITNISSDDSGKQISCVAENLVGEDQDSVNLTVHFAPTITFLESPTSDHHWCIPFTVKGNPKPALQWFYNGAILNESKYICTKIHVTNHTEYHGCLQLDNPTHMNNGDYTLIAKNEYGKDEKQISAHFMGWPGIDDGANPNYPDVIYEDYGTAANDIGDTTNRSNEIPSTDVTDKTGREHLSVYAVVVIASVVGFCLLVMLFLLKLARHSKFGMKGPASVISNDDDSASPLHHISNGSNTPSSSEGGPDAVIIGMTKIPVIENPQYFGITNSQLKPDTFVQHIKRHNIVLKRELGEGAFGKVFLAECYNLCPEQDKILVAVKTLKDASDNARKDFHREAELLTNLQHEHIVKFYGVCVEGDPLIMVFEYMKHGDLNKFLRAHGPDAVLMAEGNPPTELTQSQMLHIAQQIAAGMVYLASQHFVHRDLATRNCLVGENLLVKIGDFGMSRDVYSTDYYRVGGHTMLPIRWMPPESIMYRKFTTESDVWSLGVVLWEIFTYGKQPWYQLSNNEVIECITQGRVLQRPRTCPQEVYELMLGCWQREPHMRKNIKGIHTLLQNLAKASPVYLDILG
For the molecule `NC(=O)c1ccc(Oc2nccc(-c3c(-c4ccc(F)cc4)ncn3C3CCNCC3)n2)cc1`, the inhibition amounted to 4.3%. In the case of `Fc1ccc(-c2ncn(CCCN3CCOCC3)c2-c2ccncc2)cc1`, the inhibition was -0.51%.

Regarding `COc1cccc(/C=N/Nc2ncnc3c2cnn3-c2cccc(OC)c2)c1`, the inhibition was determined as 2.99%. Still for that read-out and setting: next, `N#Cc1ccc(Oc2nccc(-c3c(-c4ccc(F)cc4)ncn3C3CCNCC3)n2)cc1`: 2.91%; `COc1ccc(-c2ccc3c(NC(=O)C4CC4)n[nH]c3n2)cc1`: 1.11%. The same measure, in the same setting: the result for `O=C(Nc1n[nH]c2cc(-c3ccccc3)ccc12)C1CC1` reads 1.46%; that for `COC(=O)Nc1nc2ccc(Sc3ccc(NC(=O)Nc4cc(C(F)(F)F)ccc4F)cc3)cc2[nH]1`, 15.1%; that for `CN(c1ccc(NC(=O)Nc2c(Cl)cccc2Cl)cc1)c1ccnc(Nc2cccc(CS(C)(=O)=O)c2)n1`, 30.1%. The same measure, in the same setting: the result for `O=C1Nc2ccc(I)cc2C1=Cc1cc(Br)c(O)c(Br)c1` reads 2.53%; that for `Clc1ccc(CNc2nccc(-c3cnn4ncccc34)n2)cc1`, 0.46%. Consider `C/C(Nc1ccc(S(N)(=O)=O)cc1)=C1/C(=O)Nc2ccccc21`, for which the inhibition came out at 14.1%. Consider `CCc1nccc2c1nc(-c1nonc1N)n2CC`, for which the inhibition is 3.6%. Still for that read-out and setting: the result for `NC(=O)c1cc(-c2ccncc2)cc(-c2ccccc2)c1N` reads 2.94%; that for `COc1cc(Nc2ncc(-c3ccccc3)o2)cc(OC)c1OC`, 2.41%.

As for `NS(=O)(=O)c1ccc(N/N=C2\C(=O)Nc3ccc(-c4cnco4)cc32)cc1`, the inhibition came out at 9.38%. The same measure, in the same setting: next, `COc1cc2ncn(-c3cc(OCCc4ccccc4)c(C(N)=O)s3)c2cc1OC`: 1.14%; `Cc1nnc(-c2ccc(C)c(-c3ccc(C(=O)NCc4ccc(Cl)cc4)cc3)c2)o1`: 3.47%; `C#Cc1cccc(Nc2ncnc3ccc(OCCCCNCCS(C)(=O)=O)cc23)c1`: 3.91%.

`COc1cccc(-n2cnc3c(N/N=C/c4ccncc4)ncnc32)c1`: the inhibition amounted to 0.22%. The same measure, in the same setting: next, `COc1ccc2cc(-c3c(-c4ccncc4)nc(-c4ccc(S(C)(=O)=O)cc4C)n3C)ccc2c1`: 2.95%; `COc1ccc2ncn(-c3cc(O[C@H](C)c4ccccc4Cl)c(C(N)=O)s3)c2c1`: 3.84%; `O=C1NC(=O)C(c2cccc(Cl)c2)=C1Nc1ccc(Cl)c(C(=O)O)c1`: 0.88%.

As for `CN1CCN(CCCNc2nc3ccc(Oc4ccc(NC(=O)Nc5cc(C(F)(F)F)ccc5F)cc4)cc3[nH]2)CC1`, the inhibition was determined as 1.65%. On to `C[C@@H](Oc1cc(-n2cnc3ccc(OC4CCN(C)CC4)cc32)sc1C(N)=O)c1ccccc1Cl`, for which the inhibition turned out to be 3.68%. For the molecule `c1ccc(Oc2ccc(Nc3ncc(-c4ccccc4)o3)cc2)cc1`, the inhibition was 0.87%. On to `CN(C)CCCNc1nccc(-c2c(-c3ccc(F)cc3)nn3cc(C(F)(F)F)ccc23)n1`, for which the inhibition was determined as 4.65%. On the same count and under the same terms, the result for `COc1cc2ncn(-c3cc(OCc4ccccc4C(F)(F)F)c(C(C)=O)s3)c2cc1OC` reads 1.74%.

With `COc1ccc2cc(-c3c(-c4ccncc4)nc(-c4ccc([S+](C)[O-])cc4C)n3C)ccc2c1` (configuration not stated), the inhibition is -0.26%. Consider `Fc1ccc(-c2ncn(C3CCNCC3)c2-c2ccnc(Oc3ccc4c(c3)OCO4)n2)cc1`, for which the inhibition stood at 5.44%.

`NC(=O)c1cc(-c2ccc(F)cc2)cc(-c2ccncc2)c1N`: the inhibition worked out at 3.69%. For `CCC(=O)Nc1ccc(C)c(-c2ccc(C(=O)NCC3CC3)cc2)c1`, the inhibition was determined as 2.75%. The same measure, in the same setting: the result for `c1ccc(-c2n[nH]cc2-c2ccnc(-c3ccc(OCCN4CCOCC4)cc3)c2)nc1` reads 0.05%; that for `O=C(NCC1CC1)c1ccc(-c2cccc(C(=O)NC3CC3)c2)cc1`, 0.56%; that for `NC(=O)Cc1ccccc1Oc1nccc(-c2c(-c3ccc(F)cc3)ncn2C2CCNCC2)n1`, 0.02%.
